The results in this text go back to PubChem BioAssay AID624168 (Sanford-Burnham Center for Chemical Genomics, 2012).

Each structure is given as a SMILES string. Among all 360,000 compounds or so, about 800 (0.22%) were called active. Many of the other results were omitted from the sample, so actives are more common in it than they were. Unmarked numbers belong to inactive results.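 Rule for the calls: active = activation of at least 8% versus controls, or a plate z-score of at least 8; inactive = the rest.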

The nature of the assay: activators of alpha-DG glycosylation, primary screen, uHTS, Pro5-aDG cells, AlphaScreen (AID 624168).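 Note: Pro5 are CHO cells carrying HIG-tagged alpha-DG that lacks glycosylation.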 Conditions: alpha-DG glycosylation AlphaScreen (IIH6), at 10 µM, hits give high values; 0% Pro5, 100% B10-LARGE cell signal unless noted. On the technique in general: Bead proximity is the source of the signal in Alpha formats.
`CNCC(O)c1cc(F)c(OCc2ccccc2)c(OCc2ccccc2)c1F` (stereo not given): the activation is 7.7% (active).

For the compound `Cc1ccc(C2CN(C)CC2C(=O)c2ccc(F)cc2)cc1` (stereo not given), the activation was 0% [setting not given].

`Cc1nc2ccccn2c1P(=S)(N1CCCCC1)N1CCCCC1`: the activation is -0.2% [setting not given].

For the compound `COC(=O)C1=C(c2ccc(F)cc2OCc2ccccc2)C[C@@H]2CC[C@H]1N2C(=O)NCc1ccc(Cl)cc1`, the activation is 0.6%.

For the compound `COc1cc(C(=O)N2Cc3ccc(Br)cc3-n3nncc3C2)cc(OC)c1OC`, the activation was -0.2%.
